# Results filed as inconclusive are left out. A call without a number means that no potency is given here. Active and inactive are the calls of the source. Calls follow the shape of the dose curve; as a rule, active = well fitted inhibition curve with a large enough effect in the signal ratio in the repeat runs (not every such curve was filed as active); inconclusive = weak or mixed curves; inactive = flat fitted curve, though single readings scatter; the % refers to the signal ratio.
# Target: Progesterone receptor (Homo sapiens) (UniProt P06401)
# Sequence (P06401 whole entry, looked up): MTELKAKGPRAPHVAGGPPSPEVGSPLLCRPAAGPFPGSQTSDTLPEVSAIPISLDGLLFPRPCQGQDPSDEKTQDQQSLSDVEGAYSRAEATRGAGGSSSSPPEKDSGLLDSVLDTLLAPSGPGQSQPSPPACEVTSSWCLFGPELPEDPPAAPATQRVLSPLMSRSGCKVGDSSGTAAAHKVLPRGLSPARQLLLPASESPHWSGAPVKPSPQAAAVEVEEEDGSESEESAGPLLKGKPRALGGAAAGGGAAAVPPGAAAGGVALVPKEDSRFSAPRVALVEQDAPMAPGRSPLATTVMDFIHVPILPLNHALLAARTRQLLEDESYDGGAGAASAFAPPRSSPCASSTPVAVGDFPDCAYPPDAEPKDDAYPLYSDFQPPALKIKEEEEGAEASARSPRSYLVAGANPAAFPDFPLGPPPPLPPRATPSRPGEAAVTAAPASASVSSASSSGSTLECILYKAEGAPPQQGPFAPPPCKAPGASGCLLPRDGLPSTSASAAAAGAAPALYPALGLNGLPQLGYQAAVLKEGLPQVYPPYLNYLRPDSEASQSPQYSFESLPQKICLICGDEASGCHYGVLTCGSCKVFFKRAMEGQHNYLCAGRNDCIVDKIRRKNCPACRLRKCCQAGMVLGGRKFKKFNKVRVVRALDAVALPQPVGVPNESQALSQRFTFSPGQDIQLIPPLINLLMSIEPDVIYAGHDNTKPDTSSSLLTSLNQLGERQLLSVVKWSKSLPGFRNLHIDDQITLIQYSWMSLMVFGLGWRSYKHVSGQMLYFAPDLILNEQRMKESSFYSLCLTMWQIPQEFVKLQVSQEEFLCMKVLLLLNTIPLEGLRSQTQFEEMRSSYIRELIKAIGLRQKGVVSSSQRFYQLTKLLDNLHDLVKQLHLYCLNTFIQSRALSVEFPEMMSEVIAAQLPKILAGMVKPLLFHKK
# Assay: qHTS assay to identify small molecule antagonists of the progesterone receptor (PR) signaling pathway (AID 1346795)
# Settings: PR-UAS-bla HEK293T, beta-lactamase FRET ratio, 16 h; series mostly up to 92.4 µM
# Source text: National Center for Advancing Translational Sciences [NCATS]
# NIH Chemical Genomics Center [NCGC]
# U.S. Environmental Protection Agency [EPA]
# National Institutes of Environmental Health Sciences [NIEHS]
# National Toxicology Program [NTP]
# U.S. Food and Drug Administration [FDA]
# Progesterone receptor (PR), a nuclear hormone receptor, plays an important role in development, metabolic homeostasis and reproduction. […] Endocrine disrupting chemicals (EDCs) and their interactions with steroid hormone receptors like PR causes disruption of normal endocrine function. To identify the compounds that inhibit PR signaling, a PR-UAS-bla GripTite cell line i.e. PR-UAS-bla HEK293T (Invitrogen, Carlsbad, CA, USA) containing a beta-lactamase reporter gene under the control of an Upstream Activator Sequence (UAS) was used to screen Tox21 10K compound library.
# Tox21 Assay Protocol Summary:
# PR-UAS-bla HEK293T cells were dispensed at 3,000 cells/4 uL of assay medium containing 2% charcoal stripped FBS per well into black wall/clear-bottom 1536-well plates using a Multidrop Combi (ThermoFisher Scientific, Waltham, MA) dispenser. After the assay plates were incubated at a 37C and 5% CO2 for 6 hr, 23 nL of compounds dissolved in DMSO, positive controls or DMSO only was transferred to the assay plate by a Pintool station (Kalypsys, San Diego, CA), followed by addition of 1 uL (1nM as final concentration) of Promegestone (R5020) in assay medium using a BioRAPTR FRD (Flying Reagent Dispenser, Aurora Discovery, San Diego, CA). The plates were incubated at 37C and 5% CO2 for 16 hr. Then 1 uL of LiveBLAzer B/G FRET substrate was added using a FRD. After the plates were incubated at room temperature for 2 hours, fluorescence intensity was measured by an Envision plate reader (PerkinElmer, Shelton, CT).
# Potency is read from the fitted curve at half-maximal effect.
row,Compound,Potency
1,O=C1C=CC(=O)c2ccccc21,inactive
2,CCCCCCCCCCCCCCCCCCn1cc[n+](C)c1,54.2 µM (active)
3,C1CCC2CCCCC2C1 (stereo not given),inactive
4,COP(=O)(CCC(=O)NCO)OC,inactive
5,CC(C)CC(C)Nc1ccc(Nc2ccccc2)cc1 (stereo not given),47.7 µM (active)
6,CC(O)C#N (stereo not given),inactive
7,BrCC(Br)c1ccccc1 (stereo not given),inactive
8,N#CC(Cl)Cl,inactive
9,CC[C@H](C)[C@H]1O[C@]2(C=C[C@@H]1C)C[C@@H]1C[C@@H](C/C=C(\C)[C@@H](O[C@H]3C[C@H](OC)[C@@H](O[C@H]4C[C@H](OC)[C@@H](O)[C@H](C)O4)[C@H](C)O3)[C@@H](C)/C=C/C=C3\CO[C@@H]4[C@H](O)C(C)=C[C@@H](C(=O)O1)[C@]34O)O2,16.1 µM (active)
10,FC(F)(F)c1cccc(C2=CCN(CCc3ccc4ccccc4c3)CC2)c1,inactive
11,Nc1ccc(Cl)cc1C(=O)c1ccccc1,17.2 µM (active)
12,CNC(C)Cc1ccc2c(c1)OCO2 (stereo not given),75.1 µM (active)
13,CCN(CC)C(=S)[S-].CCN(CC)C(=S)[S-].[Zn+2],1.08 µM (active)
14,Clc1ccc(Oc2ccccc2)cc1,inactive
15,Nc1ccc(Cc2ccc(N)c(Cl)c2)cc1Cl,13.2 µM (active)
16,C=COCCCl,inactive
17,CC(C)CCCCCOC(=O)c1ccccc1C(=O)OCCCCCC(C)C,inactive
18,CC(C)CBr,inactive
19,Nc1ccccc1C(=O)Oc1ccc2ccccc2c1,30.6 µM (active)
20,c1ccc2c(c1)OCC(C1=NCCN1)O2 (stereo not given),21.1 µM (active)

row,Compound,Potency
1,O=C/C(Cl)=C(/Cl)C(=O)O,inactive
2,Clc1ccc(C(Cl)(Cl)Cl)c(Cl)c1,inactive
3,O=C1c2ccccc2C(=O)C1C(=O)C(c1ccccc1)c1ccc(Cl)cc1 (stereo not given),19.3 µM (active)
4,O=C(Nc1ccc2[nH]ccc2c1)c1cc2cc(F)ccc2n1Cc1cccc(F)c1,12.2 µM (active)
5,C[As+](C)(C)CC(=O)[O-],inactive
6,Oc1ccc(I)cc1,61.1 µM (active)
7,Oc1cccc(-c2ccccc2)c1,30.6 µM (active)
8,Oc1c(Br)c(Br)c(Br)c(Br)c1Br,27.5 µM (active)
9,CCCCCCCCCCBr,inactive
10,CCc1ccccc1C,inactive
11,O=C1NCN(c2ccccc2)C12CCN(CC1COc3ccccc3O1)CC2 (stereo not given),inactive
12,COC(=O)N(C(=O)N1COC2(C(=O)OC)Cc3cc(Cl)ccc3C2=N1)c1ccc(OC(F)(F)F)cc1 (stereo not given),29.8 µM (active)
13,CCOC(=O)OC1=C(c2cc(C)ccc2C)C(=O)NC12CCC(OC)CC2 (stereo not given),inactive
14,CN(C)CCc1c[nH]c2ccc(O)cc12,53.2 µM (active)
15,CCOC(=O)c1ccccc1S(=O)(=O)NC(=O)Nc1nc(Cl)cc(OC)n1,inactive
16,COP(N)(=S)OC,inactive
17,Nc1c(Oc2ccccc2)cc(O)c2c1C(=O)c1ccccc1C2=O,inactive
18,Cc1cc(N=Nc2ccccc2C)ccc1N,12.2 µM (active)
19,CCCCCCCCCCCCCN1CC(C)OC(C)C1 (stereo not given),inactive
20,CCCCCCCCCCCCCCC(Br)C(=O)O (stereo not given),inactive

# Reference: PubChem BioAssay (Tox21)
